Data on six compounds can be found in PubChem BioAssay.

Assay [1] in a line: optical density shifts of acrAB sulA E. coli – strain DRC41, OD650, 48 h, E. coli filamentation inducer project, primary screen (AID 1152).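 Further: E. coli MC1000 strain DRC41 lacking acrAB efflux pump and sulA.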 The note with it: higher = more signal, called active from +8 up or from −8 down.
A short description of assay [2]: probe aLefty1 binding on compound microarray – biochemical, small-molecule microarray, 635/667 nm fluorescence, primary screen (AID 1153).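 Further: score merges spot fluorescence with signal-to-noise ratio from the scanned slide images.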 The note with it: higher = more signal.
The nature of assay [3]: plasmodial surface anion channel blockers, osmotic lysis – cell-based, P. falciparum Indochina, OD700, 1 h, primary screen (AID 1154). The note with it: P. falciparum Indochina infected RBC osmotic lysis, higher = more signal, called active from +8 up or from −8 down.
A short description of assay [4]: plasmodial surface anion channel blockers, osmotic lysis – cell-based, P. falciparum Indochina, OD700, 2 h, primary screen (AID 1155).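 Further: lysis reports solute entry through the parasite surface anion channel PSAC.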 The note with it: P. falciparum Indochina infected erythrocytes, higher = more signal, called active from +8 up or from −8 down.
A short description of assay [5]: changes in parasitized red cell lysis, either direction – P. falciparum Indochina, OD700, 3 h, PSAC antagonist project, primary screen (AID 1156). The note with it: P. falciparum-infected erythrocytes, osmotic lysis, higher = more signal, called active from +8 up or from −8 down.
Assay [6] in a line: plasmodial surface anion channel blockers, osmotic lysis – cell-based, P. falciparum Indochina, OD700, 18 h, primary screen (AID 1157). The note with it: P. falciparum Indochina infected erythrocytes, osmotic lysis OD700, 18 h; higher = more signal, called active from +8 up or from −8 down.
A short description of assay [7]: S6 kinase pathway phospho-S6 level changes – cell-based, A549, cytoblot, luminescence, serum-stimulated, primary screen (AID 1158).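 Further: serum-stimulated A549 lung adenocarcinoma cells; signal is phosphorylated S6 detected by cytoblot immunostaining with HRP secondary.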 The note with it: 5 h, higher = more signal.
Assay [8] addresses NADPH oxidase 2 (Homo sapiens) (UniProt P04839). Nature of the assay: compounds shifting NOX2 Amplex Red fluorescence – cell-based, HEK293-NOX2, PMA-stimulated, NOX inhibitor project, primary screen (AID 1159). Further: test concentration not given here. The note with it: 45 min, higher = more signal, called active from +8 up or from −8 down.
Assay [9] concerns the target NADPH oxidase 4 (Homo sapiens) (UniProt Q9NPH5). Nature of the assay: compounds shifting NOX4 Amplex Red fluorescence – cell-based, HEK293-NOX4, tetracycline-induced, NOX inhibitor project, primary screen (AID 1160). The note with it: HEK293-NOX4, Amplex Red H2O2 fluorescence, 45 min; higher = more signal, called active from +8 up or from −8 down.
For assay [10], the target named is NADPH oxidase 5 (Homo sapiens) (UniProt Q96PH1). Description: compounds shifting NOX5 Amplex Red fluorescence – cell-based, HEK293-NOX5, NOX inhibitor project, primary screen (AID 1161). The note with it: HEK293-NOX5, ionomycin, 45 min, higher = more signal.
NADPH oxidase 5 (Homo sapiens), sequence (Q96PH1 whole entry, looked up): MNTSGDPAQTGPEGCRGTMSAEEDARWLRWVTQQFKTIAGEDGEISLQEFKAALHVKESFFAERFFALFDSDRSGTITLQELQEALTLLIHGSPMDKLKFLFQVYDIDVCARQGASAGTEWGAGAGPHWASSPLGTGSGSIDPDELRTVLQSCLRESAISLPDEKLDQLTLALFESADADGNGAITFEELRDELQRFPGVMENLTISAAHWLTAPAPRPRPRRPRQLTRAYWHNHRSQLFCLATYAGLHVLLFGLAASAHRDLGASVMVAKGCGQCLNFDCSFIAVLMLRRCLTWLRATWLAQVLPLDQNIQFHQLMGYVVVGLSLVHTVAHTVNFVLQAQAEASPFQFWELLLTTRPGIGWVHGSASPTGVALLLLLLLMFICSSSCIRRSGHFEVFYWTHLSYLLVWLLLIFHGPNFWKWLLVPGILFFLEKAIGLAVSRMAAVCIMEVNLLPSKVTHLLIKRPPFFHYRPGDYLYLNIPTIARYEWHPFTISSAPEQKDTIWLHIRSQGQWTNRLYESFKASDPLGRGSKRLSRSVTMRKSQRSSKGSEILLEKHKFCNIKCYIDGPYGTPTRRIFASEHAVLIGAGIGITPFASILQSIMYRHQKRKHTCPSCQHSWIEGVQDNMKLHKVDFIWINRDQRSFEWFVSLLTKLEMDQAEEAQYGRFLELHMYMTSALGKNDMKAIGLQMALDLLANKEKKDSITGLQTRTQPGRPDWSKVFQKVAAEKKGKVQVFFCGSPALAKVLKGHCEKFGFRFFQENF
Assay [11] is described as follows: compound effects on lung adenocarcinoma cell viability – A549, calcein-AM fluorescence, 48 h, basal, profiling panel (AID 1162). Further: test concentration not given here. The note with it: higher = more signal.
Assay [12] is described as follows: compound effects on differentiated 3T3-L1 adipocyte viability – cell-based, 3T3-L1 adipocytes, calcein-AM fluorescence, 48 h, basal, profiling panel (AID 1163). Further: test concentration not given here. The note with it: 3T3-L1 adipocytes viability, higher = more signal.
Assay [13] is described as follows: compound effects on hepatocellular carcinoma cell viability – HepG2, calcein-AM fluorescence, 48 h, basal, profiling panel (AID 1164). Further: test concentration not given here. The note with it: higher = more signal.
Assay [14] in a line: compound effects on multiple myeloma cell viability – MM1S, calcein-AM fluorescence, 48 h, basal, profiling panel (AID 1165).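 Further: viability of MM1S multiple myeloma cells under basal unstimulated conditions; test concentration not given here.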 The note with it: higher = more signal.
Assay [15] is described as follows: calcein-AM signal in unstimulated myeloma cells – cell-based, calcein-AM fluorescence, 48 h, PK04 Diversity Set, profiling panel (AID 1166).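 Further: cells grown under basal conditions without added stimulus; test concentration not given here.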 The note with it: RPMI8226 myeloma viability, higher = more signal.
A short description of assay [16]: JC-1 mitochondrial signal, unstimulated HepG2 cells – cell-based, JC-1 fluorescence, 24 h, 100 nL compound, profiling panel (AID 1167). Further: test concentration not given here. The note with it: HepG2 mitochondrial potential, higher = more signal.
A short description of assay [17]: JC-1 mitochondrial signal, unstimulated adipocytes – cell-based, JC-1 fluorescence, 3T3-L1 adipocytes, 24 h, 100 nL compound, profiling panel (AID 1168). Further: test concentration not given here. The note with it: JC-1 mitochondrial fluorescence, higher = more signal, called active from +8 up or from −8 down.
Assay [18] in a line: JC-1 mitochondrial signal, unstimulated myeloma cells – cell-based, JC-1 fluorescence, RPMI8226, 24 h, 100 nL compound, profiling panel (AID 1169). Further: test concentration not given here. The note with it: JC-1 mitochondrial potential fluorescence, higher = more signal.
A short description of assay [19]: JC-1 mitochondrial signal, unstimulated MM1S myeloma – cell-based, JC-1 fluorescence, 24 h, 100 nL compound, profiling panel (AID 1170). Further: test concentration not given here. The note with it: MM1S mitochondrial potential, higher = more signal.
The nature of assay [20]: resazurin metabolic signal in A549 cells – cell-based, resazurin fluorescence, 24 h, PK04 Diversity Set, profiling panel (AID 1171). Further: test concentration not given here. The note with it: A549 viability, higher = more signal, called active from +8 up or from −8 down. Background: Alamar Blue is a resazurin reagent that responds to reducing activity.

Each structure is given as a SMILES string. Active and inactive are the calls of the source.

NADPH oxidase 2 (Homo sapiens), sequence (P04839 whole entry, looked up): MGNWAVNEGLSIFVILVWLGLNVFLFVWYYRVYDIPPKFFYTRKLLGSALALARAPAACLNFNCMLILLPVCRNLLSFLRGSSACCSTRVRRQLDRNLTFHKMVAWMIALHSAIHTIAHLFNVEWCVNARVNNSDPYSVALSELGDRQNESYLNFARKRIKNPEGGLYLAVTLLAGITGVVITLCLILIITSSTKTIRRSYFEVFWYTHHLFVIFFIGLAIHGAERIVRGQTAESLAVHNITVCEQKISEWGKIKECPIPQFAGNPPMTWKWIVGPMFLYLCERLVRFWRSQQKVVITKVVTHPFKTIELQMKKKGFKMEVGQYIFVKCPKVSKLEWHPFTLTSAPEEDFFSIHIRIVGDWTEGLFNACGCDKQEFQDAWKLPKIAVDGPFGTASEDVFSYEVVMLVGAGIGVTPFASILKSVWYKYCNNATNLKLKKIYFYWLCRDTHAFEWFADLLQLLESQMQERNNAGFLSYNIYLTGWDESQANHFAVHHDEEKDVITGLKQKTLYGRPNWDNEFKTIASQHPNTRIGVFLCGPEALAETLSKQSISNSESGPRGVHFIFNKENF
NADPH oxidase 4 (Homo sapiens), sequence (Q9NPH5 whole entry, looked up): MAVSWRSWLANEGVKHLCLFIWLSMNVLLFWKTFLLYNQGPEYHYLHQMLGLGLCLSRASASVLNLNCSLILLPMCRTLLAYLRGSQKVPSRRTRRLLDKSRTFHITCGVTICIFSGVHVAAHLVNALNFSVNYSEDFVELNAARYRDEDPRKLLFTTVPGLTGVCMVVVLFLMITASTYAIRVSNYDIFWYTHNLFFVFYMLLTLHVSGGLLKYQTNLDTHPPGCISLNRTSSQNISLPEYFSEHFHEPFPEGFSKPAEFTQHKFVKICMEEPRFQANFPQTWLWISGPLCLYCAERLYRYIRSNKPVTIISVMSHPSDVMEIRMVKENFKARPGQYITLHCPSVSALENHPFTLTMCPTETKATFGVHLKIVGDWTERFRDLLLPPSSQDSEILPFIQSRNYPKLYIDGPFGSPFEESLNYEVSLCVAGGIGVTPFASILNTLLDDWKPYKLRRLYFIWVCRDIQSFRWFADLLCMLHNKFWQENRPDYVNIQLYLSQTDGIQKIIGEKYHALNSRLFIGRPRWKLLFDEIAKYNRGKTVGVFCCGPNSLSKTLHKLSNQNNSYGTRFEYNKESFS

Regarding `CCCNC(=O)OC[C@H]1O[C@H](CCON=Cc2ccc(C(=O)N3[C@H](c4ccc(C)cc4)[C@@H](C)CC[C@H]3C(=O)OC)cc2)C=C[C@@H]1Oc1ccc(OC)cc1`, the z-score is 0.33 (inactive) in [1]; 1.21 (inactive) in assay [3]; 0.674 (inactive) in assay [4]; 0.0952 (inactive) in assay [5]; 0.612 (inactive) in [6]; -0.619 in assay [7]. Moreover, the z-score was 0.725 (inactive) in [8]; 0.611 (inactive) in [9]; 0.393 in [10]; -0.167 in assay [11]; 0.885 in assay [12]; -0.0578 in [13]. Further, the z-score is -0.164 in [14]; -0.581 in assay [15]; 2.75 in assay [16]; -3.26 (inactive) in assay [17]; 0.694 in assay [18]; 0.235 in assay [19]. In addition, in [20], the z-score is -0.471 (inactive). Moreover, the composite z-score in assay [2] was -0.16.
With `CCOC(=O)[C@H](Cc1ccccc1)NC(=O)CCC1CC(OC(=O)NCc2ccc3c(c2)OCO3)CC2(CCCC(COC(=O)NCCC(C)C)O2)O1` (stereo not given in full), the z-score in assay [1] is 0.241 (inactive); in assay [3] it was 25.3 (active); in assay [4], 11.5 (active); in assay [5], 1.26 (inactive); in assay [6], 1.5 (inactive); in [7], 0.274. For the same compound, the z-score in assay [8] was 1.3 (inactive); in [9] it was 0.25 (inactive); in assay [10], 0.277; in assay [11] it was 0.339; in assay [12], 1.36; in assay [13] it was -1.58. The z-score in assay [14] was -3.41; in assay [15], -3.9; in assay [16] it was 0.162; in assay [17], -0.375 (inactive); in assay [18] it was -0.212; in assay [19], -1.32. Also, the z-score in assay [20] was -0.149 (inactive). The composite z-score in assay [2] was -0.0162.
Regarding `C[C@@H](ON=C1[C@H]2CCn3c(=O)n(-c4ccccc4)c(=O)n3[C@H]2[C@H](O)[C@@H]2O[C@H]12)c1cn([C@@H]2COC[C@H]2O)nn1`, the z-score in [1] was -0.212 (inactive); in assay [3], 0.595 (inactive); in [4], 0.277 (inactive); in assay [5], 0.0251 (inactive); in [6], 0.122 (inactive); in [7] it was -0.574. The z-score in assay [8] was -0.183 (inactive); in assay [9], -0.242 (inactive); in assay [10] it was -0.461; in assay [11], 0.0219; in assay [12] it was -0.15; in assay [13], 0.373. Also, the z-score in assay [14] was -0.289; in assay [15], -0.292; in [16], -0.377; in assay [17] it was -1.84 (inactive); in assay [18] it was -0.0731; in assay [19], -0.696. Besides, in [20], the z-score is 0.0264 (inactive). Besides, in [2], the composite z-score is -0.255.
As for `CO[C@H]1COC(=O)CC=C[C@@H](C)[C@H](OC)COC(=O)CCC[C@@H]1C`, the z-score in [1] is 0.398 (inactive); in assay [3], -0.674 (inactive); in assay [4], -1.22 (inactive); in [5], -0.518 (inactive); in assay [6], -2.08 (inactive); in assay [7] it was -0.0645. Besides, the z-score is 0.00516 (inactive) in assay [8]; 0.612 (inactive) in assay [9]; 0.863 in [10]; -0.71 in assay [11]; -0.0523 in [12]; 0.0225 in assay [13]. Also, the z-score in assay [14] is 0.0987; in assay [15] it was 0.102; in [16] it was -0.639; in [17], -0.399 (inactive); in [18], -0.509; in [19] it was -0.135. Besides, the z-score in assay [20] is 0.795 (inactive). Besides, in assay [2], the composite z-score is -0.216.
In the case of `C=CC[C@@H]1C=C[C@H](ON=C[C@@H](C)[C@H](OCc2ccccc2)C(C)C)[C@@H](CO)O1`, the z-score is -0.144 (inactive) in assay [1]; 1.64 (inactive) in [3]; 0.0178 (inactive) in [4]; -0.667 (inactive) in [5]; 0.197 (inactive) in assay [6]; -0.544 in [7]. The z-score in assay [8] is -0.55 (inactive); in assay [9] it was -0.301 (inactive); in assay [10], -1.48; in assay [11] it was -0.475; in assay [12] it was -0.162; in assay [13], -0.746. Besides, the z-score in assay [14] was -1.55; in assay [15] it was -0.958; in [16] it was -1.94; in assay [17], -0.87 (inactive); in assay [18], -0.419; in assay [19], -0.874. Also, in assay [20], the z-score was 0.0506 (inactive). Besides, the composite z-score in assay [2] was -0.193.
Regarding `CC(C)=NOC[C@@H](C)[C@H](OCc1ccccc1)C(C)C`, the z-score in assay [1] was 0.287 (inactive); in assay [3] it was 0.641 (inactive); in assay [4] it was 0.503 (inactive); in assay [5], 0.795 (inactive); in assay [6] it was 0.39 (inactive); in [7] it was 0.453. The z-score in assay [8] was 0.409 (inactive); in assay [9], -1.72 (inactive); in [10], -1; in assay [11], 0.108; in assay [12], 0.311; in assay [13], -0.0481. For the same compound, the z-score was -0.313 in [14]; -0.556 in assay [15]; -0.0858 in [16]; 0.0392 (inactive) in assay [17]; -0.279 in assay [18]; 0.503 in [19]. Also, the z-score in assay [20] was -0.557 (inactive). The same compound came in with a composite z-score in [2] of 0.103.
